# Experimental data published in PubChem BioAssay (Tox21).
# Unmarked numbers belong to inactive results. Results filed as inconclusive are left out. Where a call stands in place of a potency, no number is given. Calls of active or inactive are those of the source. Unless noted, the call rests on the fitted dose curve.
# Legend:
# [1] = Nuclear factor erythroid 2-related factor 2/antioxidant responsive element (Nrf2/ARE) small molecule agonists: qHTS cell viability counter screen in human keratinocytes (AID 1919968; active means well fitted curve in the direction sought with a large enough effect in the repeat runs; an effect the other way counts as inactive or inconclusive; further: nearly all actives have a fitted effect of over 55% in size; further: potency means the concentration at half of the fitted maximal effect)
# In short: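 KeratinoSens cells (HaCaT keratinocytes stably carrying an ARE-luciferase reporter) were seeded at 1,500 cells/well and rested 5 h at 37 C/5% CO2. They were then exposed to compounds in DMSO for 23 h. Viability was read by CellTiter-Fluor fluorescence after 1 h.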
# [2] = Nuclear factor erythroid 2-related factor 2/antioxidant responsive element (Nrf2/ARE) small molecule agonists: luciferase reporter gene qHTS assay in human keratinocytes (AID 1919969); further: nearly all actives have a fitted effect of over 35% in size; further: potency means the concentration at half of the fitted maximal effect
# [3] = molecular target: Gonadotropin-releasing hormone receptor (Homo sapiens) (UniProt P30968); assay: Human gonadotropin-releasing hormone receptor (GnRHR) small molecule agonists, calcium flux assay in GnRHR-HEK293 cells (AID 1920063); further: nearly all actives have a fitted effect of over 35% in size
# Chain of Gonadotropin-releasing hormone receptor (Homo sapiens) (P30968 whole entry, looked up): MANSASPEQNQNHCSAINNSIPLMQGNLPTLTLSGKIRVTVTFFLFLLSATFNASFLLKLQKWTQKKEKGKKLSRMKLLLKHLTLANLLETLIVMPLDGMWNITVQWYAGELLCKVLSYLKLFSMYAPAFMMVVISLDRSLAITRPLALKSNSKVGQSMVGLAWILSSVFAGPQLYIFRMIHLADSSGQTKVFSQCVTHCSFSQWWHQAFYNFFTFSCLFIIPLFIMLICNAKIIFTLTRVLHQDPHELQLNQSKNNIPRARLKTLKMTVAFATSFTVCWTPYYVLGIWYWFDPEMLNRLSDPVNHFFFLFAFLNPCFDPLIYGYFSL
# In short: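 HEK293 cells stably expressing human GnRHR were plated 18 h at 37 °C, loaded with calcium dye 1 h at 37 °C, then given compound in agonist mode; fluorescence (Ex/Em 480/540) read kinetically for 3 min at 1 s intervals.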
# [4] = molecular target: KiSS-1 receptor (Homo sapiens) (UniProt Q969F8); assay: Human kisspeptin (KISS1R) small molecule agonists, calcium flux assay in KISS1R-HEK293 cells (AID 1920064; active means well fitted curve in the direction sought with a large enough effect in the repeat runs; an effect the other way counts as inactive or inconclusive)
# Chain of KiSS-1 receptor (Homo sapiens) (Q969F8 whole entry, looked up): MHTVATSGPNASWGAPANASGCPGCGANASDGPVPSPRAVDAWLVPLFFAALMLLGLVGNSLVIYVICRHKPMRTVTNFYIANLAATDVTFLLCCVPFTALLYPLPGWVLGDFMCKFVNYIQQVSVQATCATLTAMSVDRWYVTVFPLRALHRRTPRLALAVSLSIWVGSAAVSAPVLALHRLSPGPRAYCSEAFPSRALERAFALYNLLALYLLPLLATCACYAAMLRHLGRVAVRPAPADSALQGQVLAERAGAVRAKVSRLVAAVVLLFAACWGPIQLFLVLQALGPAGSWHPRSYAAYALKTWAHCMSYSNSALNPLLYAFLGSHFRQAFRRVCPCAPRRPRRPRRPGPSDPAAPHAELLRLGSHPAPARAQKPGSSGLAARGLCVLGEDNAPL
# In short: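 HEK293 cells stably expressing human KISS1R were plated 18 h at 37 °C, loaded with calcium dye for 1 h at 37 °C, then given compound by pin tool. Fluorescence (Ex/Em 480/540) was read kinetically for 3 min.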
# [5] = G protein-coupled receptor (GPCR) small molecule agonists, calcium flux assay: HEK293 wild type cell line counter screen (AID 1920065)
# In short: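 Cells were plated and cultured 18 h at 37 C/5% CO2, then loaded with calcium dye for 1 h at 37 C. Compounds in DMSO were pin-transferred in agonist mode, and fluorescence (Ex/Em 480/540) was read kinetically for 3 min at 1 s intervals.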
# [6] = p53 small molecule agonists, cell-based qHTS assay with human liver microsomes (AID 1963577);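 further: p53 response element beta-lactamase reporter cells with liver microsomes plus NADPH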
# In short: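 With metabolic activation: human liver microsomes (0.5 mg/mL final) plus NADPH (0.5 mg/mL final) added alongside compounds to p53RE-bla cells; 16 h 37 C exposure; beta-lactamase read by LiveBLAzer fluorescence.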
# [7] = p53 small molecule agonists, cell-based qHTS assay with rat liver microsomes (AID 1963578)
# In short: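 Metabolic activation by rat liver microsomes and NADPH, each 0.5 mg/mL final, added right after compounds to p53RE-bla reporter cells (4,000/well, plated 5 h earlier). 16 h at 37 C, then LiveBLAzer substrate for 2 h at room temperature in the dark; fluorescence read-out.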
# [8] = p53 small molecule agonists, cell-based qHTS assay with human liver microsomes: qHTS cell viability counter screen (AID 1963579); further: nearly all actives have a fitted effect of over 45% in size
# In short: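 Metabolic activation used human liver microsomes and NADPH, both 0.5 mg/mL final, over 16 hours at 37 C on p53RE-bla cells (4,000/well). Cytotoxicity measured by CellTiter-Glo luminescence, 30 min at room temperature.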
# [9] = p53 small molecule agonists, cell-based qHTS assay with rat liver microsomes: qHTS cell viability counter screen (AID 1963580); further: nearly all actives have a fitted effect of over 45% in size
# In short: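 HCT-116 p53RE-bla, 4,000 cells/well, 5 h pre-incubation; cpd + rat liver microsomes 0.5 mg/mL + NADPH 0.5 mg/mL (final); 16 h, 37 C; CellTiter-Glo, 30 min RT; luminescence.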
# [10] = p53 small molecule agonists, cell-based qHTS assay: qHTS cell viability counter screen (AID 1963581); further: nearly all actives have a fitted effect of over 45% in size
# In short: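 p53RE-bla HCT-116 cells were exposed to compounds for 16 h at 37 C; after the beta-lactamase FRET read in the same wells, CellTiter-Glo was added and luminescence (intracellular ATP) read after 30 min at room temperature.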
# [11] = p53 small molecule agonists, cell-based qHTS assay (AID 1963582; active means well fitted activation curve with a large enough effect in the signal ratio in the repeat runs, not every such curve was filed as active; the % refers to the signal ratio)
# In short: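 p53RE-bla beta-lactamase reporter cells rested 5 h at 37 C/5% CO2, then received compounds in DMSO by pin transfer and were incubated 16 h at 37 C. LiveBLAzer B/G FRET substrate was loaded for 2 h at room temperature before fluorescence reading.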
# [12] = molecular target: 5-hydroxytryptamine receptor 2A (Homo sapiens) (UniProt P28223); assay: 5-hydroxytryptamine receptor 2A (HTR2A) small molecule agonists, cell-based qHTS assay (AID 1963587); further: nearly all actives have a fitted effect of over 30% in size; further: potency means the concentration at half of the fitted maximal effect
# Chain of 5-hydroxytryptamine receptor 2A (Homo sapiens) (P28223 whole entry, looked up): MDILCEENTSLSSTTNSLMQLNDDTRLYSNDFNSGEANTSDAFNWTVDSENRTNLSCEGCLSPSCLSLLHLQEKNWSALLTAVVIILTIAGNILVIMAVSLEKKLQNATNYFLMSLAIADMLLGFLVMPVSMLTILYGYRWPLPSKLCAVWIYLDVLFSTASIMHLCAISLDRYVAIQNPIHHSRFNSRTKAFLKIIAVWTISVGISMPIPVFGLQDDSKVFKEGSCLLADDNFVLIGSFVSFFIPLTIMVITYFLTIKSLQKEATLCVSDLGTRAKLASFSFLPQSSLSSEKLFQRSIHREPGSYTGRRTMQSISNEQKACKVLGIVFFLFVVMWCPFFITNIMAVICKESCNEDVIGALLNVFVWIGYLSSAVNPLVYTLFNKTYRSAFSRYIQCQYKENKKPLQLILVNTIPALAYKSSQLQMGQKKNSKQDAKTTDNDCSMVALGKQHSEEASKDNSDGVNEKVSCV
# In short: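 Kinetic calcium-flux fluorescence (2 min, 1 sec intervals) after compound addition in agonist mode. HTR2A-CHO cells were cultured 18 h, then dye-loaded 1 h at 37 C.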
# [13] = molecular target: Muscarinic acetylcholine receptor M1 (Homo sapiens) (UniProt P11229); assay: Cholinergic receptor muscarinic 1 (CHRM1) small molecule antagonists, cell-based qHTS assay (AID 1963588); further: nearly all actives have a fitted effect of over 40% in size; further: potency means the concentration at half of the fitted maximal effect
# Chain of Muscarinic acetylcholine receptor M1 (Homo sapiens) (P11229 whole entry, looked up): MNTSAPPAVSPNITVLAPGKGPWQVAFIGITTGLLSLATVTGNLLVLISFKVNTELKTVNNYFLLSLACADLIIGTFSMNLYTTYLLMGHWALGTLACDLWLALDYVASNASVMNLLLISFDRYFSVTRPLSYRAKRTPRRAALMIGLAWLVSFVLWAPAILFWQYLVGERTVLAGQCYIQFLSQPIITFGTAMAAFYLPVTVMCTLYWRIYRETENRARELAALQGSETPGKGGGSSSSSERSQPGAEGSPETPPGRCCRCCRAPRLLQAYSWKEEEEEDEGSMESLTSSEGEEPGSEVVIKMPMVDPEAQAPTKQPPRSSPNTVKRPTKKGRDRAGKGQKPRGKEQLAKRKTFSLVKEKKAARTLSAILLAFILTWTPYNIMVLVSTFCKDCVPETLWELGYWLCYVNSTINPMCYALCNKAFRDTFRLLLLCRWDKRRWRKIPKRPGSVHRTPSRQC
# In short: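 CHRM1-CHO calcium-flux assay, antagonist mode. Cells were seeded 18 h, dye-loaded 1 h at 37 C and given compound for 5 min at RT, then acetylcholine was added at 50nM. FDSS fluorescence was read 3 min; 15 concentrations, three runs.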
# [14] = molecular target: Muscarinic acetylcholine receptor M1 (Homo sapiens) (UniProt P11229); assay: Cholinergic receptor muscarinic 1 (CHRM1) small molecule agonists, cell-based qHTS assay (AID 1963589); further: nearly all actives have a fitted effect of over 35% in size
# In short: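 CHO cells stably expressing human CHRM1, seeded 18 h at 37 C/5% CO2, dye-loaded 1 h at 37 C, then given compound in agonist mode; intracellular calcium fluorescence read kinetically at 1 s intervals. Fifteen concentrations, three independent runs.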
# [15] = cAMP Responsive Elements (CRE) small molecule agonists, cell-based qHTS assay (AID 1963590)
# In short: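 CRE-bla HEK 293T cells in DMEM with 10% dialyzed FBS, NEAA, pyruvate and 25 mM HEPES were plated 18 h at 37 C/5% CO2, then exposed to compounds in DMSO for 3 h before LiveBLAzer B/G FRET substrate addition.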
# [16] = cAMP Responsive Elements (CRE) small molecule antagonists, cell-based qHTS assay (AID 1963591; active means well fitted inhibition curve with a large enough effect in the signal ratio in the repeat runs, not every such curve was filed as active; the % refers to the signal ratio)
# In short: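 CRE-bla HEK293T cells were plated 18 h at 37 °C/5% CO2, pinned with compound in DMSO, then stimulated with NKH477 at 0.25 uM final for 3 h. LiveBLAzer B/G FRET substrate was added and plates incubated 2 h at room temperature.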
# [17] = molecular target: D(2) dopamine receptor (Homo sapiens) (UniProt P14416); assay: Dopamine D2 receptor (DRD2) small molecule antagonists, cell-based qHTS assay (AID 1963595; active means well fitted inhibition curve with a large enough effect in the signal ratio in the repeat runs, with a control signal flat; the % refers to the signal ratio; further: potency means the concentration at half of the fitted maximal effect)
# Chain of D(2) dopamine receptor (Homo sapiens) (P14416 whole entry, looked up): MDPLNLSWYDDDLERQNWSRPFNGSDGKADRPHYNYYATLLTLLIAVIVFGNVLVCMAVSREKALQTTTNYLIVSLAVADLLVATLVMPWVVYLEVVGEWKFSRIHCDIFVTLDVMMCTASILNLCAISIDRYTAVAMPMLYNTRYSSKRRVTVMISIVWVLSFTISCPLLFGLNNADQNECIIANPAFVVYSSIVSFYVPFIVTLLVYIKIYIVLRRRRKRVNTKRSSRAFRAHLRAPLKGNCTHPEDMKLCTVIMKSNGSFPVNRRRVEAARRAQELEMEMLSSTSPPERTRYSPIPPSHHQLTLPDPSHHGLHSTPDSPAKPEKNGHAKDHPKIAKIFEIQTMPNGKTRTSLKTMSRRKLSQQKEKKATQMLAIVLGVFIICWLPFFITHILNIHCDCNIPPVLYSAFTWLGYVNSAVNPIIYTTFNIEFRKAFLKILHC
# In short: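 DRD2-HEK293; 0.1 mM Ro20-1724; cpd 10 min RT; NKH477 200 nM + quinpirole 12 nM, 30 min RT; HTRF cAMP (cAMP-d2/anti-cAMP cryptate), 665/620 nm ratio after 1 h.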
# [18] = molecular target: Beta-2 adrenergic receptor (Homo sapiens) (UniProt P07550); assay: Adrenergic beta2 receptor (ADRB2) small molecule antagonists, cell-based qHTS assay (AID 1963592); further: series mostly up to about 92 µM; nearly all actives have a fitted effect of over 50% in size
# Chain of Beta-2 adrenergic receptor (Homo sapiens) (P07550 whole entry, looked up): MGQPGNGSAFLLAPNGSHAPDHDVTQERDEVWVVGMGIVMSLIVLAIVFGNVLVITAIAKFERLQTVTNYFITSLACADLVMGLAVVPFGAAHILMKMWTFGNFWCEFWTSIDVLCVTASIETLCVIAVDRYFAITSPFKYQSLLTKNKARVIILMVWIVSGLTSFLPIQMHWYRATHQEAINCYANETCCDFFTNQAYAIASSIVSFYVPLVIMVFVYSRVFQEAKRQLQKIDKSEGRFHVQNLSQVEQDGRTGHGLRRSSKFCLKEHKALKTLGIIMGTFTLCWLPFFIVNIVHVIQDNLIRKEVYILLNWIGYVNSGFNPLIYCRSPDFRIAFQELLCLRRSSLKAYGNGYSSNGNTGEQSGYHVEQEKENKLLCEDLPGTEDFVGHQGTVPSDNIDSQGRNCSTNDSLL
# In short: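 Cells (CHO, stable ADRB2 overexpression) incubated 18-20hr at 37C; compounds added from DMSO; agonist mix (1nM isoproterenol, 100uM IBMX, 25uM Ro-20-1724) added; 0.5hr RT; d2-cAMP and anti-cAMP-cryptate added; 1hr RT; 665/615 nm read.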
# [19] = molecular target: D(2) dopamine receptor (Homo sapiens) (UniProt P14416); assay: Dopamine D2 receptor (DRD2) small molecule agonists, cell-based qHTS assay (AID 1963594); further: nearly all actives have a fitted effect of over 35% in size
# In short: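 cAMP accumulation in DRD2-HEK293 cells measured by HTRF after 1 h detection; compounds added 10 min before NKH477 (200nM […]) forskolin-analogue stimulation, 30 min at room temperature, with Ro20-1724 present at 0.1 mM final.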
# [20] = molecular target: Beta-2 adrenergic receptor (Homo sapiens) (UniProt P07550); assay: Adrenergic beta2 receptor (ADRB2) small molecule agonists, cell-based qHTS assay (AID 1963593);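 further: CHO cells stably overexpressing human ADRB2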
# In short: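 CHO cells stably over-expressing ADRB2 were plated overnight at 37C, then dosed with compounds plus a stimulation mix containing 100uM IBMX and 25uM Ro-20-1724 for 0.5hr at room temperature. cAMP was measured by HTRF competition, 1hr.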
structure (smiles),measurement,setting,value
CC(C)NCC(O)COc1ccc(COCCOC(C)C)cc1 (centres undefined),Potency,[1],inactive
same,Potency,[2],inactive
same,Potency,[3],inactive
same,outcome,[4],inactive
same,outcome,[5],inactive
same,Potency,[6],inactive
same,Potency,[7],inactive
same,Potency,[8],inactive
same,Potency,[9],inactive
same,Potency,[10],inactive
same,Potency,[11],inactive
same,Potency,[12],inactive
same,Potency,[13],inactive
same,Potency,[14],inactive
same,Potency,[15],inactive
same,Potency,[16],inactive
same,Potency,[17],inactive
CCCCCCCCOCCCN,Potency,[1],68.6 µM (active)
same,Potency,[2],inactive
same,Potency,[3],inactive
same,outcome,[4],inactive
same,outcome,[5],inactive
same,Potency,[6],inactive
same,Potency,[7],inactive
same,Potency,[8],inactive
same,Potency,[9],inactive
same,Potency,[10],inactive
same,Potency,[11],inactive
same,Potency,[12],24.5 µM (active)
same,Potency,[13],inactive
same,Potency,[14],inactive
same,Potency,[15],inactive
same,Potency,[16],inactive
same,Potency,[18],inactive
same,Potency,[19],inactive
CC(=O)O[C@H]1CC[C@@]2(C)C(=CC[C@@H]3[C@@H]2CC[C@]2(C)C(C(C)=O)=CC[C@@H]32)C1,Potency,[1],inactive
same,Potency,[2],inactive
same,Potency,[3],inactive
same,outcome,[4],inactive
same,outcome,[5],inactive
same,Potency,[6],inactive
same,Potency,[7],inactive
same,Potency,[8],inactive
same,Potency,[9],inactive
same,Potency,[10],inactive
same,Potency,[11],inactive
same,Potency,[12],inactive
same,Potency,[13],inactive
same,Potency,[14],inactive
same,Potency,[15],inactive
same,Potency,[16],inactive
same,Potency,[18],inactive
same,Potency,[20],inactive
same,Potency,[17],inactive
O=C(CS)Nc1ccccc1,Potency,[1],inactive
same,Potency,[2],29.8 µM (active)
same,Potency,[3],inactive
same,outcome,[4],inactive
same,outcome,[5],inactive
same,Potency,[6],inactive
same,Potency,[7],inactive
same,Potency,[8],inactive
same,Potency,[9],inactive
same,Potency,[10],inactive
same,Potency,[11],inactive
same,Potency,[12],inactive
same,Potency,[13],inactive
same,Potency,[14],inactive
same,Potency,[16],inactive
same,Potency,[18],inactive
same,Potency,[19],inactive
COC(=O)c1ccc(OC)cc1,Potency,[1],inactive
same,Potency,[2],inactive
same,Potency,[3],inactive
same,outcome,[4],inactive
same,outcome,[5],inactive
same,Potency,[6],inactive
same,Potency,[7],inactive
same,Potency,[8],inactive
same,Potency,[9],inactive
same,Potency,[10],inactive
same,Potency,[11],inactive
same,Potency,[12],inactive
same,Potency,[13],inactive
same,Potency,[14],inactive
same,Potency,[16],inactive
same,Potency,[18],inactive
same,Potency,[19],inactive
same,Potency,[17],inactive
CCCCCCCCC(=O)Cl,Potency,[1],inactive
same,Potency,[2],inactive
same,Potency,[3],inactive
same,outcome,[4],inactive
same,outcome,[5],inactive
same,Potency,[6],inactive
same,Potency,[7],inactive
same,Potency,[8],inactive
same,Potency,[9],inactive
same,Potency,[10],inactive
same,Potency,[11],inactive
same,Potency,[12],inactive
same,Potency,[13],inactive
same,Potency,[14],inactive
same,Potency,[16],inactive
same,Potency,[18],inactive
same,Potency,[19],inactive
same,Potency,[17],inactive
CCN1CCN(c2cc(-c3ccc(F)cc3)c3c(n2)CCCCCC3)CC1,"activity change, negative = cytotoxicity",[1],-1.5% [at 19 µM]
same,"activity, positive = activation",[2],-2.3% [at 19 µM]
same,activity change,[3],"17.8% [at 11.8 µM, active compounds read high]"
same,activation,[4],8.32% [at 15.8 µM]
same,activation,[5],-0.133% [at 11.8 µM]
same,activation,[6],-0.562% [at 13.5 µM]
same,activation,[7],-1.02% [at 13.6 µM]
same,"activity change, negative = cytotoxicity",[8],11.2% [at 13.5 µM]
same,"activity change, negative = cytotoxicity",[9],0.85% [at 13.5 µM]
same,"activity change, negative = cytotoxicity",[10],1.98% [at 13.5 µM]
same,activation,[11],-0.331% [at 13.5 µM]
same,activation,[12],-5.11% [at 15.9 µM]
same,Potency,[13],0.0317 µM (active)
same,activation,[14],2.2% [at 15.8 µM]
same,"activity change, negative = inhibition",[16],1.59% [at 18.9 µM]
same,"activity change, negative = inhibition",[18],-12.5% [at 19 µM]
same,Potency,[17],0.0326 µM (active)
